By inhibition is commonly meant the change of the read-out against control, counted positive when it falls.

These results are taken from PubChem BioAssay.

A short description of assay [1]: yeast TOR pathway RPL19A-GFP modulators, primary screen, cell-based, S. cerevisiae, multiplex flow cytometry (AID 1862; in the data active = percent of DMSO control GFP below about 86%;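 note: lower values mimic rapamycin by blocking the RPL19A rise seen in DMSO cells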). The following applies: S. cerevisiae RPL19A-GFP strain, flow cytometry fluorescence, 3 h; at 10 µM; stronger effect = lower value. (In general: In flow cytometry, cells or beads pass a laser one at a time.)
Assay [2] is described as follows: modulators of MEP2-GFP levels in yeast, primary screen, S. cerevisiae, multiplex flow cytometry (AID 1867;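 active = GFP response, as percent of the DMSO control, above the screen-wide mean plus 3 SD, about 139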;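 note: median GFP channel fluorescence of barcode-gated MEP2-GFP cells measured by flow cytometry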). The following applies: S. cerevisiae MEP2-GFP strain, 3 h, at 10 µM, stronger effect = higher value, 100% means same as DMSO wells.
Assay [3] can be described thus: modulators of CIT2-GFP expression in yeast, primary screen, S. cerevisiae, GFP fusion, multiplex flow cytometry (AID 1870).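 Note: barcoded CIT2-GFP strain pooled with four other GFP strains with rapamycin as positive control; median GFP fluorescence per well over plate mean of DMSO wells so 100% = DMSO.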 Particulars: 3 h, at 10 µM, stronger effect = higher value.
Assay [4] is described as follows: modulators of LAP4-GFP expression in yeast, primary screen, S. cerevisiae, multiplex flow cytometry (AID 1873;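 active = GFP signal, as percent of the solvent control, above the screen mean plus 3 SD, about 149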). Particulars: 3 h, at 10 µM, stronger effect = higher value.
The nature of assay [5]: modulators of AGP1-GFP expression in yeast TOR pathway, primary screen, cell-based, multiplex flow cytometry, S. cerevisiae (AID 1887;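 active = GFP signal above the screen-wide mean plus 3 SD, that is over about 124.5% of the solvent control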;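 note: AGP1-GFP fusion strain of S. cerevisiae within a five-strain barcoded multiplex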). The following applies: 3 h, at 10 µM, stronger effect = higher value.
The nature of assay [6]: inhibitors of CD8+ T cell-vesicle binding, pilot screen, LFA-1/ICAM-1 modulator project, MLPCN validation set, flow cytometry (AID 2523;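 active = response below a set limit, under 55% cells CD8-positive and vesicle-bound, and CD8 cells' 90th-percentile brightness under 279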;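 for vesicle binding response: mean PE anti-B7-1 fluorescence of CD8+ cells relative to row control; 100% = QL9-loaded vesicles with DMSO vehicle in the same plate row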). Particulars: 2C mouse CD8+ T cells, at 7 µM, stronger effect = lower value; double positive events: measured here: CD8+/vesicle+ event percentage.
Assay [7] has as its target Integrin beta-1 (Homo sapiens) + Integrin alpha-4 (Homo sapiens) (UniProt P13612+P05556). The assay can be described thus: inhibition of HUTS-21 binding to VLA-4, pilot screen, VLA-4 allosteric modulator project, U937 cells, HUTS-21 mAb, flow cytometry, validation set (AID 2674;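 active = inhibition above 50%, about 3 SD of the validation set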;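 note: antibody binding induced by the VLA-4 ligand LDV present at three times its Kd; 0% = LDV ligand with antibody and no compound and 100% = antibody without LDV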). The following applies: HUTS-21 LIBS mAb binding, at 6.7 µM, stronger effect = higher value, binding induced by LDV ligand.

Assay [8] is described as follows: superoxide lowering in aged yeast cells, pilot screen, validation compound set (AID 2706;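 active = superoxide response below 65% of plate, a cut near 3 SD across the whole screen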;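 note: yeast exposed to compound for one week at 30 degrees C before staining; 100% = mean of all compound wells on the same plate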). The following applies: S. cerevisiae aging, superoxide DHE fluorescence; at 10 µM; stronger effect = lower value.
For assay [9], the target named is Beta-adrenergic receptor kinase 1 (Homo sapiens) (UniProt P25098). Description: GRK2 binders displacing RNA aptamer, biochemical, validation, human GRK2, bead flow cytometry (AID 488806;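 active = aptamer binding inhibition above 30%, about 3 SD of noise from non-fluorescent compounds; inactive = inhibition at or below 30%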). Particulars: bead-bound GRK2, FAM-aptamer displacement, at 10 µM, stronger effect = higher value.
Assay [10] addresses Beta-2 adrenergic receptor (Homo sapiens) (UniProt P07550). The assay can be described thus: beta2AR agonists driving receptor internalization, pilot screen, cell-based, FAP fluorogen, flow cytometry, validation set (AID 504459;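 active = percent response above 42, roughly 3 SD of non-fluorescent test compounds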;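 note: agonist-driven loss of surface beta2AR via internalization measured by FAP dye flow cytometry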). Particulars: Am2.2-beta2AR cells, FAP surface receptor flow cytometry; at 10 µM; stronger effect = higher value.
Assay [11] deals with AP-2 complex subunit beta (Homo sapiens) (UniProt P63010). The assay can be described thus: inhibitors of arrestin peptide binding to AP2, pilot screen, biochemical, validation set, GST-AP2 beads, flow cytometry (AID 504541;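 active = inhibition above 54%, about 3 SD of non-fluorescent compounds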;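 note: AP2 carries R879A mutation and is captured from E. coli lysate; bead-bound FITC arrestin peptide fluorescence measuring arrestin peptide binding to AP2; 0% = DMSO wells and 100% = excess unlabeled arrestin peptide control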). The following applies: FITC arrestin peptide, at 10 µM, stronger effect = higher value, AP2 beta2 appendage fragment, R879A mutant.
Assay [12] is described as follows: yeast V-ATPase proton transport modulators, S. cerevisiae, pHLuorin, HTS validation (AID 504600; in the data active = response above about 15%;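 note: plate controls were DMSO for no effect and reference compound for full effect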). The following applies: S. cerevisiae pHLuorin cytosolic pH, at 10 µM, stronger effect = higher value.
For assay [13], the system named is anti-desmoglein-3 scFv antibody binding to human DSG3. The assay can be described thus: inhibitors of anti-DSG3 scFv binding to DSG3, pilot screen, biochemical, validation compound set, bead-based, flow cytometry (AID 588368;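 active = binding below the plate cutoff, the plate median minus 3 SD, with a reading above zero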;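 note: signal is the median channel fluorescence of bead-bound GFP antibody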). The following applies: Protein G beads, DSG3-Fc, scFv-GFP binding, at 10 µM, stronger effect = lower value.
Assay [14] is described as follows: inhibitors of fungal efflux pumps CDR1, CDR2, MDR1, pilot screen, validation compound set, multiplex, phenotypic (AID 588506;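 active = efflux inhibition above 0.42, the validation set average plus 4 SD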;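 note: Nile Red retained in cells so higher fluorescence means more efflux inhibition; 0 = negative control wells and 1 = enniatin B 25 µM full block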). The following applies: S. cerevisiae pump-expressing triplex, Nile Red efflux flow cytometry; at 10 µM; stronger effect = higher value; the pumps come from Candida albicans.
Assay [15] deals with ATP-binding cassette sub-family B member 6 (Homo sapiens) (UniProt Q9NP58). The assay can be described thus: ABCB6 transporter inhibitors, pilot screen, K562-ABCB6 cells, flow cytometry, validation set (AID 588550;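 active = inhibition above the screen-wide mean plus 3 SD, about 51%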;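 note: 0% = DMSO wells and 100% = benzethonium chloride 70 µM positive control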). Particulars: K562-ABCB6 porphyrin accumulation, 1 h, at 10 µM, stronger effect = higher value.
The nature of assay [16]: promoters of myeloid differentiation in arrested cells, primary screen, cell-based, GFP/MAC1 double positive, flow cytometry, validation set (AID 588685;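 active = differentiation response of at least 50%, scaled between solvent and reference control, from cells with both markers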;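 note: compound exposure lasts four days before antibody staining and flow analysis; 0% = DMSO wells and 100% = 5 µM fulvestrant positive control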). Particulars: ER-HoxA9 marrow cells, stronger effect = higher value, normalized: vehicle 0, fulvestrant 100.

Inconclusive results are not listed. Activity calls are given as the source filed them.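 Rule for the calls, unless noted: active = percent response above a set limit, the screen-wide mean plus 3 SD (cut at about 130% in these data); inactive = the rest.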

ATP-binding cassette sub-family B member 6 (Homo sapiens), sequence (Q9NP58 whole entry, looked up): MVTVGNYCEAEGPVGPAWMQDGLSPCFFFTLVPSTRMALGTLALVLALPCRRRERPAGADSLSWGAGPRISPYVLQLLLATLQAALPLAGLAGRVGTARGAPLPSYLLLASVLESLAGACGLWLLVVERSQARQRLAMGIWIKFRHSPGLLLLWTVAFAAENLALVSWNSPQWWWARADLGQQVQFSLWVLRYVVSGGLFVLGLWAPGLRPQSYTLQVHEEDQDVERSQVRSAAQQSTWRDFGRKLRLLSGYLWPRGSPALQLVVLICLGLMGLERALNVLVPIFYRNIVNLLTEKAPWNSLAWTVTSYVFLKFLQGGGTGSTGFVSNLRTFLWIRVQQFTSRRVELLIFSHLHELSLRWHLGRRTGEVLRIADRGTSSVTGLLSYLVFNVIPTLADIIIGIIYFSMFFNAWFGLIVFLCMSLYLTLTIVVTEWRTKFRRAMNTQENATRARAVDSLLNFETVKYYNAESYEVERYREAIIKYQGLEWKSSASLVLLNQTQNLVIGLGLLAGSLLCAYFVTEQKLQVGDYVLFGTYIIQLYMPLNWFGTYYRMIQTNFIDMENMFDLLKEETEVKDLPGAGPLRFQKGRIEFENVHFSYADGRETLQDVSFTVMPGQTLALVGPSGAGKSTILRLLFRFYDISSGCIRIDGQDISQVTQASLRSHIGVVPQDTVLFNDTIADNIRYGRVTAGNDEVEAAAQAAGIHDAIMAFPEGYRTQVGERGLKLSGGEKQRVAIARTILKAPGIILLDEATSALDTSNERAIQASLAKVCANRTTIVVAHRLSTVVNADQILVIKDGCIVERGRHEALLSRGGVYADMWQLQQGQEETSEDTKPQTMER
Integrin beta-1 (Homo sapiens) + Integrin alpha-4 (Homo sapiens), sequence (P05556 whole entry, looked up): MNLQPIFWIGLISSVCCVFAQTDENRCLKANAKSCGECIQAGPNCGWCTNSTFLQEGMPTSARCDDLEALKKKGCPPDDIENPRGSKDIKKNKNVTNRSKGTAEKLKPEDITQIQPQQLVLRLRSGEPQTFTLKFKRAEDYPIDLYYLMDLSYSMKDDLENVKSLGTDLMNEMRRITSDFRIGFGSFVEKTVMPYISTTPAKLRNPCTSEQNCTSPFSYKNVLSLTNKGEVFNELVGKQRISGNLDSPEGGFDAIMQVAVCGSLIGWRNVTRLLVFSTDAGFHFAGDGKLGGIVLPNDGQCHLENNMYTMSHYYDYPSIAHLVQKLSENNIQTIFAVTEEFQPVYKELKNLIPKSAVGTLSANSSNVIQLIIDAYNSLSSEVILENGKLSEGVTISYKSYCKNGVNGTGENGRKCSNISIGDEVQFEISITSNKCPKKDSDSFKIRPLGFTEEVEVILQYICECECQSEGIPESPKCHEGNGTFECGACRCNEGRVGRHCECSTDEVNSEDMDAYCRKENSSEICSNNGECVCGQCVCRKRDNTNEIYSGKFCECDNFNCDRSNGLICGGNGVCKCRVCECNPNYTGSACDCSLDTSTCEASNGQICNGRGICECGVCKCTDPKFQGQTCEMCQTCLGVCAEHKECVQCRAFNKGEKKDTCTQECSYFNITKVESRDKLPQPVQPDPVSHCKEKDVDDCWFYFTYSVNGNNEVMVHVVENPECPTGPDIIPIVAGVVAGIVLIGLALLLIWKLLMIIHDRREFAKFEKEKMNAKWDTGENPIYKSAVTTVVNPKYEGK
Integrin beta-1 (Homo sapiens) + Integrin alpha-4 (Homo sapiens), sequence (P13612 whole entry, looked up): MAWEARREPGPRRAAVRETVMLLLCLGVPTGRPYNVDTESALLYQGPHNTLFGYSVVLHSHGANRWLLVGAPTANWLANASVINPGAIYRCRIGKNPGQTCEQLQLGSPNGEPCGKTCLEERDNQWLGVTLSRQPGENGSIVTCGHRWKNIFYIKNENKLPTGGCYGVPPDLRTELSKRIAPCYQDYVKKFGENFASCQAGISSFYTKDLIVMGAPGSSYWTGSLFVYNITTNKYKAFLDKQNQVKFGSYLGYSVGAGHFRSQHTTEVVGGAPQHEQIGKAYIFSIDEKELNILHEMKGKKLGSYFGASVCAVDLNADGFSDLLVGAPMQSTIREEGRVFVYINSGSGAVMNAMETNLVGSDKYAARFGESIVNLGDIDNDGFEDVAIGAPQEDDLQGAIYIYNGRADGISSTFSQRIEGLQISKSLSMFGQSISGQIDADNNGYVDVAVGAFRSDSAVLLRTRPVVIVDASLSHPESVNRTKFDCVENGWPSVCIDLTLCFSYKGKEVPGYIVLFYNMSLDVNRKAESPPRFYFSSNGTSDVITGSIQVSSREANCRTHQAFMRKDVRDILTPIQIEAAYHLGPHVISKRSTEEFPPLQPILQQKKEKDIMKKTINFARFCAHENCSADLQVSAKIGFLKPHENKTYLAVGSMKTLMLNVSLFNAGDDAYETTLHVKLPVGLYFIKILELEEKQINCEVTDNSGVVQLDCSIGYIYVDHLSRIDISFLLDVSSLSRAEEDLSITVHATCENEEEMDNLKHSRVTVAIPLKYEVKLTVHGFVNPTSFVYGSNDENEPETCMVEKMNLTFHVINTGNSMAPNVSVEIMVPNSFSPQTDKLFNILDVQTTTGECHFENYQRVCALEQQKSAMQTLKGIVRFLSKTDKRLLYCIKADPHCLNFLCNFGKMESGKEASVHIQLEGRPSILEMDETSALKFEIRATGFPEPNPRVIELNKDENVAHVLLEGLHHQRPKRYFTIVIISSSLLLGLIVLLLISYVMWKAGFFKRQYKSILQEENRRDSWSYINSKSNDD
AP-2 complex subunit beta (Homo sapiens), sequence (P63010 whole entry, looked up, the tested form may be a part, one chain of several): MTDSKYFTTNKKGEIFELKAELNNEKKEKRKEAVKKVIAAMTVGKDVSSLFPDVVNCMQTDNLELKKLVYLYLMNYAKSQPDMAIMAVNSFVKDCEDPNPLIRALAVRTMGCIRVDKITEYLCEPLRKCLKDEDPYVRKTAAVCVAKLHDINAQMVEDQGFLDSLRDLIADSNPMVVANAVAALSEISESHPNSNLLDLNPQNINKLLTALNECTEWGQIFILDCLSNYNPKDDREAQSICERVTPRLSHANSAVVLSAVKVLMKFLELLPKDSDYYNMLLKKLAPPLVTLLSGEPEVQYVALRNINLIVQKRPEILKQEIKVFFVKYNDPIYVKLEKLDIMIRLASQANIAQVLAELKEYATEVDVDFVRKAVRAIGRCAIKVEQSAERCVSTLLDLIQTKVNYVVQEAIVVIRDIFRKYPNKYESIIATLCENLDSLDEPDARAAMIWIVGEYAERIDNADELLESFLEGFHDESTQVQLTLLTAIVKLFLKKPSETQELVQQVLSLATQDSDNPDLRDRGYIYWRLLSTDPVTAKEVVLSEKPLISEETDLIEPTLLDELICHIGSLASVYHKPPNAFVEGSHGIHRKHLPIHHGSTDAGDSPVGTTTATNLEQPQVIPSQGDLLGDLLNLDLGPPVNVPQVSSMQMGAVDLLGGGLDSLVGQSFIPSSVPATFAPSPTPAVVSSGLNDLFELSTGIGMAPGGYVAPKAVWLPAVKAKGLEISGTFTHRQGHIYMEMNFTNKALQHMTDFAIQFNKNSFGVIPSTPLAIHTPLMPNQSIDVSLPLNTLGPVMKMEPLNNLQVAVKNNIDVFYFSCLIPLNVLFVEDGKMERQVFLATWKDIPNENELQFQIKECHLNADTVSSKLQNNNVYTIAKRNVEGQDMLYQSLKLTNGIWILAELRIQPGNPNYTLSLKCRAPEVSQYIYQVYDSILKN
Beta-2 adrenergic receptor (Homo sapiens), sequence (P07550 whole entry, looked up): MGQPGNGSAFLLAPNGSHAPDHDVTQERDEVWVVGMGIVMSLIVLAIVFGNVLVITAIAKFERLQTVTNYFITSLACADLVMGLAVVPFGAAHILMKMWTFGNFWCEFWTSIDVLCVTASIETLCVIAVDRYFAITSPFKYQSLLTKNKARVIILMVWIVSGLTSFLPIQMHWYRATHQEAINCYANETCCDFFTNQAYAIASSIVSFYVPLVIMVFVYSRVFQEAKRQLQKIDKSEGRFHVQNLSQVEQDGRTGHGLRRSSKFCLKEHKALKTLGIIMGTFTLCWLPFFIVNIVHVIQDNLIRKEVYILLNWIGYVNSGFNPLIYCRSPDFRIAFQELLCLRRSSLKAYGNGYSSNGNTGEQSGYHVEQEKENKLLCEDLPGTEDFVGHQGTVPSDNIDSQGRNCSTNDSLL
Beta-adrenergic receptor kinase 1 (Homo sapiens), sequence (P25098 whole entry, looked up): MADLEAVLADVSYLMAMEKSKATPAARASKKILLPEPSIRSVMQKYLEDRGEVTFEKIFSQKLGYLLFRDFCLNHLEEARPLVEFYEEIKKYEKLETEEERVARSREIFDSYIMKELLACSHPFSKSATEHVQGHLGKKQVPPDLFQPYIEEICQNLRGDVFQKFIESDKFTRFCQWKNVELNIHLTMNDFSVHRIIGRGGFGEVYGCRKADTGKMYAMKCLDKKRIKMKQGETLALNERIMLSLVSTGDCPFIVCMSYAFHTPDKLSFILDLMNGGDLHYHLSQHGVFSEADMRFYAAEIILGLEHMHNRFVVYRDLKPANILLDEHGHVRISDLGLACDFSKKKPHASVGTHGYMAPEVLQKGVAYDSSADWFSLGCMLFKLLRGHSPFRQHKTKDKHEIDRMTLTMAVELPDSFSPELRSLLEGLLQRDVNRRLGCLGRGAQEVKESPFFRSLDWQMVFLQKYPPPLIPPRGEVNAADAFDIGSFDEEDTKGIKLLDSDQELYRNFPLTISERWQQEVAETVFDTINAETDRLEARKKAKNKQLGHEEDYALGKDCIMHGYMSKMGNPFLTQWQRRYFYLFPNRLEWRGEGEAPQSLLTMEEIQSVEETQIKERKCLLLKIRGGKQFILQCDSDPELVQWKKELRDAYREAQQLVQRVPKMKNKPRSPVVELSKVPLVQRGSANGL

Consider `O=C(COc1ccc(F)cc1)OCCN1CCOCC1`, for which the percent of DMSO control GFP in assay [1] is 102% (inactive). The GFP response vs DMSO in [2] is 95.1% (inactive); in assay [4], 93.3% (inactive). Besides, the percent response of DMSO control in [3] is 112% (inactive). Moreover, in [5], the GFP response, % of DMSO was 102% (inactive). In assay [6], this compound displayed a double positive events of 62.8%. For the same compound, the vesicle binding response in assay [6] was 246% (inactive). Also, the results for the inhibition in assay [7], in assay [11] and in assay [15] were -2.53% (inactive), -0.56% (inactive) and -1% (inactive), respectively. In addition, the superoxide response (% of plate) in assay [8] was 89.6% (inactive). In addition, the aptamer binding inhibition in assay [9] is 0% (inactive). For the same compound, the response in assay [10] was -7.72% (inactive); in assay [12], 21.8% (active). Also, the binding (% of control) in [13] was 96.4% (inactive). In addition, the efflux inhibition (fraction of control) in assay [14] was -0.1 (inactive). Besides, in assay [16], the differentiation response is -6.6% (inactive).
For `COc1ccc(C(=O)CC2OC(=O)c3c2ccc(OC)c3OC)cc1` (stereo not drawn), the percent of DMSO control GFP in [1] was 106% (inactive). For the same compound, the values for the GFP response vs DMSO in [2] and in assay [4] were 100% (inactive) and 99.9% (inactive), respectively. Moreover, the percent response of DMSO control in assay [3] was 106% (inactive). The GFP response, % of DMSO in assay [5] was 104% (inactive). In addition, in assay [6], the double positive events was found to be 63%. For the same compound, in [6], the vesicle binding response was 256% (inactive). In addition, the figures for the inhibition in assay [7], in [11] and in assay [15] were 4.73% (inactive), -3.63% (inactive) and 8% (inactive), respectively. Besides, the superoxide response (% of plate) in [8] is 107% (inactive). The aptamer binding inhibition in assay [9] is 2% (inactive). For the same compound, the values for the response in [10] and in assay [12] were -6.79% (inactive) and -4.39% (inactive), respectively. In addition, the binding (% of control) in [13] is 95.8% (inactive). For the same compound, the efflux inhibition (fraction of control) in assay [14] was -0.01 (inactive). Also, the differentiation response in [16] was -2.69% (inactive).
On to `COc1cc(C(=O)Nc2cccc(-c3nnc(-c4ccco4)o3)c2)ccc1OC(C)=O`, for which the percent of DMSO control GFP in [1] is 103% (inactive). For the same compound, the GFP response vs DMSO was 103% (inactive) in [2] and 109% (inactive) in [4]. In assay [3], the percent response of DMSO control is 104% (inactive). The GFP response, % of DMSO in assay [5] was 107% (inactive). Moreover, in assay [6], the double positive events is 52.3%. Further, the vesicle binding response in [6] is 52.3% (active). For the same compound, the values for the inhibition in assay [7], in [11] and in assay [15] were 12.5% (inactive), 64.4% (active) and -5% (inactive), respectively. In addition, the superoxide response (% of plate) in assay [8] was 109% (inactive). In addition, in assay [9], the aptamer binding inhibition is 5% (inactive). Also, the response in assay [10] was 3.82% (inactive); in [12] it was 2.66% (inactive). Moreover, the binding (% of control) in assay [13] was 106% (inactive). In [14], the efflux inhibition (fraction of control) was 0.17 (inactive). Further, the differentiation response in [16] is -10.9% (inactive).
Consider `COc1cc2c(cc1OC)CN(Cc1ccc(C)s1)CC2`, for which the percent of DMSO control GFP in assay [1] is 102% (inactive). The GFP response vs DMSO was 106% (inactive) in assay [2] and 88.1% (inactive) in assay [4]. Moreover, in assay [3], the percent response of DMSO control is 105% (inactive). Moreover, the GFP response, % of DMSO in assay [5] was 98% (inactive). Further, the double positive events in assay [6] was 64.1%. In addition, in [6], the vesicle binding response was 349% (inactive). The figures for the inhibition in [7], in [11] and in assay [15] were -13.9% (inactive), 14.8% (inactive) and 4% (inactive), respectively. Also, the superoxide response (% of plate) in [8] was 103% (inactive). The aptamer binding inhibition in assay [9] was 4% (inactive). For the same compound, the response in assay [10] was -7.1% (inactive); in assay [12], -3% (inactive). In assay [13], the binding (% of control) was 101% (inactive). In addition, the efflux inhibition (fraction of control) in assay [14] was 0.05 (inactive). The differentiation response in [16] was 2.2% (inactive).
